Screening results: PubChem BioAssay, National Center for Advancing Translational Sciences (NCATS)
Compounds with a hit are over-represented: about 8.7% of the library has one in this group of screens.
Pf growth 96h: P. falciparum growth inhibition at 96 hours; P. falciparum luciferase reporter growth, 96 h; Potency, µM (titrated, usually from 28.7 µM), for the others: at the highest dose activity change, negative = inhibition, hits mostly inhibitors; actives 6.9% (n = 320,000); AID 504834
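Delayed-death screen, second-generation endpoint: infected erythrocytes, 2% hematocrit, 0.05% parasitemia final; 96 hours at 37 C, 5% CO2; luciferase detection reagent; luminescence decrease equals reduced growth.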
VACV mCherry inh: inhibitors of vaccinia virus infection (mCherry reporter signal) | Potency, µM (series often up to 36.5 µM), for inactives: at the highest dose activity change, negative = inhibition, usual class: inhibitors | Vaccinia virus mCherry reporter infection, fluorescence | actives 0.63% (n = 310,000) | AID 720579; calls by dose curve; tested in A549 cells; note: nearly all actives have a fitted effect of over 35% in size
AMA1 RON2 block: inhibitors of Plasmodium falciparum AMA1-RON2 interaction | AID 720542 | Potency, µM (titrated, usually from 58.2 µM), for the others: at the top dose activity change, negative = inhibition, usual class: inhibitors | AlphaScreen AMA1-biotinylated RON2 peptide binding | actives 0.2% (n = 360,000);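 note: 0% = vehicle wells and -100% = peptide control; nearly all actives have a fitted effect of over 45% in size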
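AMA1 (3D7) with his tag at 25 nM final met compounds first, then biotinylated RON2 peptide at 25 nM; detection used donor plus acceptor beads, 10 µg/mL apiece, read by AlphaScreen after 30 min at room temperature.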
Pf growth 48h: inhibits P. falciparum growth in the first generation, 48 h; P. falciparum luciferase growth in erythrocytes, 48 h; Potency, µM (doses to about 28.7 µM), for the others: top-dose activity change, negative = inhibition, usual class: inhibitors; actives 5.9% (n = 310,000); AID 504832
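Firefly luciferase activity from engineered P. falciparum reports growth; inhibitors lower the luminescent signal. Cultures contained 2% hematocrit erythrocytes at 0.1% final parasitemia.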
Vaccinia Venus: vaccinia inhibition (Venus reporter) | Vaccinia virus Venus reporter expression, fluorescence | AID 720580 | actives 0.46% (n = 330,000) | Potency, µM (series often up to 36.5 µM), inactives show at the top dose activity change, negative = inhibition, most hits filed as inhibitors; calls by dose curve; tested in A549 cells; note: nearly all actives have a fitted effect of over 30% in size
Active calls of the source: *; i = inactive; ? = inconclusive; . = not tested or not shown; [ ] = remark or other dose. Unless noted, calls come from the whole dose curve; as a rule, active = well fitted curve in the direction sought with a large enough effect; inconclusive = small, poorly fitted or top-dose-only effect, or another doubt; inactive = no such curve, though single readings can be large; an effect the other way counts as inactive or inconclusive. Unless noted, % is set by controls: 0 for no effect and ±100 for the full control effect; potency is the fitted concentration of half-maximal effect.

SMILES	Pf growth 96h	VACV mCherry inh	AMA1 RON2 block	Pf growth 48h	Vaccinia Venus
COc1ccccc1NS(=O)(=O)c1ccc(NC(=O)c2ccncc2)cc1	0%	i	-4%	-27%	-4%
COc1cc(=O)n2c(c1C(=O)NCc1ccc3c(c1)OCO3)CCN(C(=O)c1ccccc1F)CC2	.	-9%	.	.	4%
CCOC(=O)c1c(N2C(=O)C3C4C=CC(C4)C3C2=O)sc2c1CCC(C)C2 (stereo not drawn)	13µM*	-7%	1%	1%	-2%
c1cncc(-c2nc(NCc3cccs3)c3ccccc3n2)c1	13µM*	-10%	25%	?	-14%
Fc1ccccc1CSc1nc2ncc(Br)cc2[nH]1	13µM*	.	8%	.	?
COC(=O)COc1ccc2c(-c3ccc(OC)cc3)cc(=O)oc2c1	.	.	0%	34%	-12%
CCc1cccc(NC(=O)Cn2c(=O)n(CCCCCC(=O)NCc3ccc(F)cc3)c(=O)c3sccc32)c1	.	-8%	.	.	-17%
Cc1ccc2c(CN3CCOCC3)cc(=O)oc2c1	-12%	.	18%	33%	.
COc1cc(NC(=O)CCn2cnc3ccccc3c2=O)cc(OC)c1	.	-7%	.	.	-4%
CCN(CC)c1nc2c(S(=O)(=O)c3ccc(C)cc3)nnn2c2ccsc12	.	-11%	.	.	-22%
COc1cc(NC(=O)c2cc(S(=O)(=O)N3CCC(C)CC3)cn2C)cc(OC)c1OC	.	-1%	.	.	-6%
O=C(O)CCC(=O)Nc1sc2c(c1C(=O)Nc1ccccc1)CCCCC2	2.3µM*	-15%	29%	10%	15%
Cc1cc(Oc2ccc(Cl)cc2Cl)nc(C#N)n1	.	?	.	.	-30%
O=C(CCS(=O)(=O)c1cccc2nonc12)Nc1c(F)cccc1F	.	-12%	.	.	-10%
CCCc1c(C(=O)Nc2cc(C)on2)cnn1-c1ccccc1	9.3µM*	i	-4%	?	-10%
COC(=O)CN1C(=O)C(C)(C)c2cc(S(=O)(=O)NCc3ccc(Cl)cc3)ccc21	.	-11%	.	.	-4%
O=C(O)c1cccc(NS(=O)(=O)c2ccc3nnn(O)c3c2)c1	36%	.	-3%	16%	-2%
CN(C)c1ccc(/C=C/C=C2/SC(=S)N(c3ccccc3)C2=O)cc1	9%	443%	2.5µM*	119%	i
CCOC(=O)c1sc(NC(=O)c2cccc(S(=O)(=O)N3c4ccccc4CC3C)c2)cc1C (stereo not drawn)	?	-5%	-3%	2.9µM*	-22%
O=C(c1cnn2c(C(F)F)cc(-c3ccccc3)nc12)N1CCN(Cc2ccc3c(c2)OCO3)CC1	?	?	-25%	4.7µM*	-27%
CCn1c(=O)c2cc(C(=O)N(C)c3ccc(OC)cc3OC)sc2c2ccccc21	10µM*	.	-7%	?	.
CCc1cccc(NS(=O)(=O)c2ccc3c(c2)NC(=O)C(C)S3)c1 (stereo not drawn)	24%	.	0%	18%	.
Cc1nn(-c2ccc(F)cc2)c(-n2cccc2)c1C(=O)N1CCN(c2ccc(F)cc2)CC1	.	-12%	.	.	-7%
Cc1c(N(C)S(=O)(=O)c2cc(C(=O)N3CCCC3)ccc2Cl)c(=O)n(-c2ccccc2)n1C	4.7µM*	i	54%	13µM*	-4%
CCOC(=O)C1=C(C)N=c2s/c(=C\c3ccc(OC(C)=O)c(OCC)c3)c(=O)n2C1/C=C/c1ccccc1 (stereo not drawn)	20%	-15%	36%	10µM*	-5%
CC(=O)Nc1ccc(S(=O)(=O)N2CCN(c3cc4c(cc3[N+](=O)[O-])n(C)c(=O)n4C)CC2)cc1	?	-27%	-1%	?	-20%
Cc1ccc(C)c(CNC(=O)CCn2cccn2)c1	.	-11%	.	.	-4%
O=C(O)CCC(=O)Nc1sc2c(c1C(=O)Nc1cccc3ccccc13)CCCCC2	?	i	-5%	6%	-3%
C=CCOC(=O)C1=C(C)NC(SCC(N)=O)=C(C#N)C1c1cccs1 (stereo not drawn)	?	-15%	-6%[11.6 µM]	-14%	-20%
